Values joined by “and” are separate entries in the source; they are usually repeats but may differ in a detail not shown here. Equal values may be shown once. Records with an inconclusive call do not appear. Active and inactive are the calls of the source.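 Rule for the calls, unless noted: active = normalized viability below 100% at a tested concentration; inactive = the rest.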
Tests used:
[1] = growth inhibition of DIPG glioma cells, dose response, cell-based, SU-DIPG-XVII, MIPE5.0, CellTiter-Glo, qHTS (AID 1347060; cut-off not given, nearly all actives have AC50 up to about 26 µM;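 note: cells exposed to compound for 48 hours before viability readout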); conditions: SU-DIPG-XVII viability, CellTiter-Glo ATP luminescence
[2] = growth inhibition of DIPG glioma cells, dose response, cell-based, SU-DIPG-XIII, MIPE4.0, CellTiter-Glo, qHTS (AID 1347061; cut-off not given, nearly all actives have AC50 up to about 37 µM;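 note: cells exposed to compound for 48 hours before readout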); conditions: SU-DIPG-XIII viability, CellTiter-Glo ATP luminescence
[3] = growth inhibition of DIPG glioma cells, dose response, cell-based, JHH-DIPG-1, MIPE4.0, CellTiter-Glo, qHTS (AID 1347062; cut-off not given, nearly all actives have AC50 up to about 27 µM); conditions: JHH-DIPG-1 viability, CellTiter-Glo ATP luminescence
[4] = growth inhibition of DIPG glioma cells, dose response, cell-based, SU-DIPG-XIII, MIPE5.0, CellTiter-Glo, qHTS (AID 1347064; cut-off not given, nearly all actives have AC50 up to about 23 µM); conditions: SU-DIPG-XIII viability, CellTiter-Glo ATP luminescence
[5] = SU-DIPG-VI glioma cell viability, MIPE4.0 library, CellTiter-Glo luminescence, qHTS (AID 1347066; cut-off not given, nearly all actives have AC50 up to about 30 µM;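 note: cells exposed to compound for 48 hours before readout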); conditions: CellTiter-Glo ATP luminescence
[6] = JHH-DIPG-1 glioma cell viability, MIPE5.0 library, CellTiter-Glo luminescence, qHTS (AID 1347067; cut-off not given, nearly all actives have AC50 up to about 26 µM;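 note: cells exposed to compound for 48 hours before readout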); conditions: JHH-DIPG-1 glioma viability, CellTiter-Glo ATP luminescence
[7] = SU-DIPG-XXV glioma cell viability, MIPE5.0 library, qHTS (AID 1347068; cut-off not given, nearly all actives have IC50 up to about 30 µM)
[8] = sensitizers of A549 cells to miR-34 induction, primary screen, imaging, A549 dox-inducible miR-34, nuclei and caspase counts (AID 1347080;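 active = compounds whose cell count with miR-34 switched on is under 0.7 times the count with it off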); conditions: A549 miR-34 inducible, Hoechst nuclei count, 48 h
[9] = modifiers of HSF1 nuclear foci, imaging, Selleck Cancer Library (AID 1347162; in the data active = plate-normalised HSF1 focus index below about 0.46); conditions: human cells, at 10 µM; SSMD: measured here: HSF1 foci SSMD mean; cell count: measured here: cell number; plate-normalised HSF1 focus index: stronger effect = lower value
[10] = survival rescue of mitochondrial mutant cells in low glucose, primary screen, MELAS cybrids, Rieske KO mouse fibroblasts, CellTiter-Glo (AID 1508586;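 active = mean z-score across replicates of 1.96 or higher in either the MELAS or the Rieske mutant cell line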;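 note: z relative to plate mean and SD of compound and empty wells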)
[11] = ovarian cancer cell viability with rucaparib, profiling panel, oncology-focused library, rucaparib conditional (AID 1508598); conditions: patient-derived ovarian cancer cells, CellTiter-Glo viability, 144 h, stronger effect = lower value
[12] = LFS_MB_P medulloblastoma growth inhibition, cell-based, chromothripsis tumors, cisplatin or BGB combos (AID 1671449; in the data active = inhibition above about 80%;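 note: cells exposed for 96 hours; 0% = vehicle DMSO and 100% = killing by high DMSO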); conditions: LFS_MB_P medulloblastoma cells
[13] = HDN33 neuroblastoma growth inhibition, cell-based, chromothripsis tumors, cisplatin or BGB combos (AID 1671450; in the data active = inhibition above about 80%;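 note: cells exposed to compound for four days; 0% = vehicle DMSO and 100% = cell killing by high DMSO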); conditions: HDN33 neuroblastoma cells, stronger effect = higher value
[14] = ICB984 medulloblastoma cell growth inhibition, synergistic combos for chromothripsis tumors, cisplatin or BGB combos (AID 1671451; call rule not given here;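 note: cells exposed for 96 hours before readout; 0% = vehicle DMSO and 100% = killing by high DMSO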); conditions: ICB984 medulloblastoma cells, drug combinations, stronger effect = higher value
[15] = HTB85 osteosarcoma cell growth inhibition, synergistic combos for chromothripsis tumors, BGB or cisplatin IC20 combos (AID 1671453; in the data active = inhibition above about 80%;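 note: cells exposed for 96 hours before readout; 0% = vehicle DMSO and 100% = high DMSO killing control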); conditions: HTB85 osteosarcoma cells, drug combinations, stronger effect = higher value
[16] = MDA-MB-436 breast carcinoma cell growth inhibition, synergistic combos for chromothripsis tumors, BGB or cisplatin combos (AID 1671458; call rule not given here;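 note: cells exposed for 96 hours; 0% = vehicle DMSO and 100% = killing by high DMSO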); conditions: MDA-MB-436 breast carcinoma growth inhibition, drug combinations, stronger effect = higher value
[17] = growth inhibition of BT084 medulloblastoma cells, cell-based, ICGC_MB145, cisplatin and BGB IC40 combos (AID 1671461; in the data active = inhibition above about 80%;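 note: cells exposed to drugs for 96 hours; 0% = vehicle DMSO and 100% = high DMSO full killing control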); conditions: drug combinations, stronger effect = higher value
[18] = growth inhibition of RCMB18 medulloblastoma cells, cell-based, cisplatin and BGB IC40 combos (AID 1671462; in the data active = inhibition above about 80%;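 note: cells exposed to compound for four days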); conditions: stronger effect = higher value

## O=C(c1cc(Cc2n[nH]c(=O)c3ccccc23)ccc1F)N1CCN(C(=O)C2CC2)CC1
[1]
  AC50: 20.9 µM (active)
[2]
  AC50: 18.7 µM (active)
[3]
  outcome: inactive
[4]
  outcome: inactive
[5]
  outcome: inactive
[6]
  outcome: inactive
[7]
  outcome: inactive
[8]; stronger effect = lower value, cell number ratio, induced over uninduced
  fold change: 0.871 (inactive)
[8]; measured here: relative caspase fold change +Dox/-Dox
  fold change: 1.53
[8]; measured here: total cells with miR-34 induction, stronger effect = lower value
  cell count: 4680
[8]; measured here: total cells without miR-34 induction
  cell count: 5380
[9]
  SSMD: 2.16
  cell count: 7320
  plate-normalised HSF1 focus index: 1.13 (inactive)
[10]; MELAS cybrid survival, CellTiter-Glo 48 h, stronger effect = higher value
  z-score: -0.516 (inactive)
[10]; Rieske KO mouse fibroblast survival, CellTiter-Glo 72 h
  z-score: 0.876
[11]; at 0.000305 µM, OCI-C5x cells, with rucaparib 10 µM, 100% = cells with rucaparib alone
  viability: 125% (inactive)
[11]; at 0.000305 µM, OCI-C5x cells, without rucaparib
  viability: 123% (inactive)
[11]; at 0.000305 µM, OCI-P5x cells, with rucaparib 20 µM, 100% = cells with rucaparib alone
  viability: 96.5% (active)
[11]; at 0.000305 µM, OCI-P5x cells, without rucaparib
  viability: 101% (inactive)
[11]; at 0.00122 µM, OCI-C5x cells, with rucaparib 10 µM, 100% = cells with rucaparib alone
  viability: 132% (inactive)
[11]; at 0.00122 µM, OCI-C5x cells, without rucaparib
  viability: 122% (inactive)
[11]; at 0.00122 µM, OCI-P5x cells, with rucaparib 20 µM, 100% = cells with rucaparib alone
  viability: 104% (inactive)
[11]; at 0.00122 µM, OCI-P5x cells, without rucaparib
  viability: 97% (active)
[11]; at 0.00488 µM, OCI-C5x cells, with rucaparib 10 µM, 100% = cells with rucaparib alone
  viability: 128% (inactive)
[11]; at 0.00488 µM, OCI-C5x cells, without rucaparib
  viability: 120% (inactive)
[11]; at 0.00488 µM, OCI-P5x cells, with rucaparib 20 µM, 100% = cells with rucaparib alone
  viability: 101% (inactive)
[11]; at 0.00488 µM, OCI-P5x cells, without rucaparib
  viability: 92.4% (active)
[11]; at 0.0195 µM, OCI-C5x cells, with rucaparib 10 µM, 100% = cells with rucaparib alone
  viability: 114% (inactive)
[11]; at 0.0195 µM, OCI-C5x cells, without rucaparib
  viability: 123% (inactive)
[11]; at 0.0195 µM, OCI-P5x cells, with rucaparib 20 µM, 100% = cells with rucaparib alone
  viability: 96.5% (active)
[11]; at 0.0195 µM, OCI-P5x cells, without rucaparib
  viability: 87.9% (active)
[11]; at 0.0781 µM, OCI-C5x cells, with rucaparib 10 µM, 100% = cells with rucaparib alone
  viability: 118% (inactive)
[11]; at 0.0781 µM, OCI-C5x cells, without rucaparib
  viability: 119% (inactive)
[11]; at 0.0781 µM, OCI-P5x cells, with rucaparib 20 µM, 100% = cells with rucaparib alone
  viability: 104% (inactive)
[11]; at 0.0781 µM, OCI-P5x cells, without rucaparib
  viability: 96% (active)
[11]; at 0.313 µM, OCI-C5x cells, with rucaparib 10 µM, 100% = cells with rucaparib alone
  viability: 118% (inactive)
[11]; at 0.313 µM, OCI-C5x cells, without rucaparib
  viability: 123% (inactive)
[11]; at 0.313 µM, OCI-P5x cells, with rucaparib 20 µM, 100% = cells with rucaparib alone
  viability: 96.9% (active)
[11]; at 0.313 µM, OCI-P5x cells, without rucaparib
  viability: 85.5% (active)
[11]; at 1.25 µM, OCI-C5x cells, with rucaparib 10 µM, 100% = cells with rucaparib alone
  viability: 123% (inactive)
[11]; at 1.25 µM, OCI-C5x cells, without rucaparib
  viability: 117% (inactive)
[11]; at 1.25 µM, OCI-P5x cells, with rucaparib 20 µM, 100% = cells with rucaparib alone
  viability: 94.6% (active)
[11]; at 1.25 µM, OCI-P5x cells, without rucaparib
  viability: 75.5% (active)
[11]; at 5 µM, OCI-C5x cells, with rucaparib 10 µM, 100% = cells with rucaparib alone
  viability: 105% (inactive)
[11]; at 5 µM, OCI-C5x cells, without rucaparib
  viability: 115% (inactive)
[11]; at 5 µM, OCI-P5x cells, with rucaparib 20 µM, 100% = cells with rucaparib alone
  viability: 86.1% (active)
[11]; at 5 µM, OCI-P5x cells, without rucaparib
  viability: 66.2% (active)
[12]; at 0.5 µM, stronger effect = higher value
  inhibition: -24.7% (inactive) and -29.1% (inactive)
[12]; measured here: combination with BGB IC20, at 0.005 µM
  inhibition: -26.5% and -12.3%
[12]; measured here: combination with BGB IC40, at 0.005 µM
  inhibition: -9.06% and -12.6%
[12]; measured here: combination with BGB IC40, at 0.05 µM
  inhibition: -0.874% and -8.68%
[12]; measured here: combination with cisplatin, at 0.5 µM, stronger effect = higher value
  inhibition: -41.7% and -35.8%
[12]; measured here: combination with cisplatin, at 5 µM, stronger effect = higher value
  inhibition: -43.9% and -38.7%
[13]; BGB combo, at 5 µM
  inhibition: 14.5% and 9.24%
[13]; at 0.5 µM
  inhibition: 9.6% (inactive) and 3.35% (inactive)
[13]; cisplatin combo, at 5 µM
  inhibition: 34.3% and 41.4%
[13]; measured here: with BGB IC20 combination, at 0.5 µM
  inhibition: 5.51% and -1.25%
[13]; measured here: with cisplatin IC20 combination, at 0.5 µM
  inhibition: 12.4% and 7.9%
[13]; single agent, at 5 µM
  inhibition: 33% and 44.4%
[14]; BGB IC20 combo, at 0.005 µM
  inhibition: -15.2% and -6.05%
[14]; BGB IC40 combo, at 0.005 µM
  inhibition: -0.22% and -27.2%
[14]; BGB IC40 combo, at 0.05 µM
  inhibition: -4.94% and -12.9%
[14]; at 0.5 µM
  inhibition: -19.9% (inactive) and -38.5% (inactive)
[14]; cisplatin combo, at 0.05 µM
  inhibition: -4.94% and -17.3%
[14]; cisplatin combo, at 0.5 µM
  inhibition: -29% and -53.3%
[14]; cisplatin combo, at 5 µM
  inhibition: -23.6% and -39.9%
[14]; measured here: 5 uM single agent, at 5 µM
  inhibition: -15.8% and -10.7%
[15]; at 0.5 µM
  inhibition: -1.59% (inactive) and -5.82% (inactive)
[15]; measured here: with BGB IC20, at 0.5 µM
  inhibition: -20% and -25.5%
[15]; measured here: with BGB IC20, at 5 µM
  inhibition: -17% and 2.87%
[15]; measured here: with cisplatin IC20, at 0.5 µM
  inhibition: 8.83% and 6.96%
[15]; measured here: with cisplatin IC20, at 5 µM
  inhibition: 18.3% and 28.5%
[15]; single agent, at 5 µM
  inhibition: 9.91% and 21.3%
[16]; at 0.5 µM
  inhibition: 6.46% (inactive) and -12% (inactive)
[16]; measured here: BGB combination, at 0.5 µM
  inhibition: 1.64% and -35.6%
[16]; measured here: BGB combination, at 5 µM
  inhibition: -1.2% and -15.8%
[16]; measured here: cisplatin combination, at 0.5 µM
  inhibition: -0.142% and -2.85%
[16]; measured here: cisplatin combination, at 5 µM
  inhibition: 30.4% and 14.1%
[17]; at 0.5 µM
  inhibition: -15.3% (inactive) and -32.2% (inactive)
[17]; cisplatin combination, at 0.5 µM
  inhibition: -11.1% and -29.9%
[17]; cisplatin combination, at 5 µM
  inhibition: -16.5% and -11.4%
[17]; measured here: BGB IC40 combination 0.05 uM, at 0.05 µM
  inhibition: -6.85% and 14.5%
[17]; single agent, at 5 µM
  inhibition: -19.8% and -50%
[18]; at 0.5 µM
  inhibition: -14.1% (inactive) and 10.3% (inactive)
[18]; cisplatin combo, at 5 µM
  inhibition: 0.788% and 11.5%
[18]; measured here: BGB IC40 combination, at 0.05 µM
  inhibition: -1.19% and -22.9%
[18]; measured here: combination with cisplatin, at 0.5 µM
  inhibition: -43.2% and 20.2%
[18]; single agent, at 5 µM
  inhibition: -22.3% and -45%

From PubChem BioAssay
